Data: PubChem BioAssay (EPA / NIEHS)
“And” between values parts separate entries of the source, which are not always exact repeats. Equal entries are not always repeated. Results filed as inconclusive are left out. A structure can be active in one record and inactive in another. The source made the active and inactive calls. The calls were made as follows, unless noted: active = hit-call score of the fitted dose curve at least 0.9, where 1 is the maximum; inactive = score below 0.9.

Tests used:
[1] = ATG_GRE_CIS: Attagene CIS-FACTORIAL HepG2 Assay for human Glucocorticoid Response Elements (GRE) (AID 2282947); conditions: HepG2 GRE cis-reporter, Attagene multiplex mRNA; actives raise or lower the signal
In short: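 Assay uses human hepatoma HepG2 cells transfected with cis-promoter reporter units, exposed 24 h. mRNA from reporters detected by RT-PCR plus capillary electrophoresis; DMSO serves as negative control and baseline.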

[2] = target: Hypoxia-inducible factor 1-alpha (Homo sapiens) (UniProt Q16665); experiment: ATG_HIF1a_CIS: Attagene CIS-FACTORIAL HepG2 Assay for human Hypoxia Inducible Factor 1 (HIF1A) (AID 2282951); conditions: HepG2 Attagene cis-factorial HIF1a reporter transcription; actives raise or lower the signal
Chain of Hypoxia-inducible factor 1-alpha (Homo sapiens) (Q16665 whole entry, looked up): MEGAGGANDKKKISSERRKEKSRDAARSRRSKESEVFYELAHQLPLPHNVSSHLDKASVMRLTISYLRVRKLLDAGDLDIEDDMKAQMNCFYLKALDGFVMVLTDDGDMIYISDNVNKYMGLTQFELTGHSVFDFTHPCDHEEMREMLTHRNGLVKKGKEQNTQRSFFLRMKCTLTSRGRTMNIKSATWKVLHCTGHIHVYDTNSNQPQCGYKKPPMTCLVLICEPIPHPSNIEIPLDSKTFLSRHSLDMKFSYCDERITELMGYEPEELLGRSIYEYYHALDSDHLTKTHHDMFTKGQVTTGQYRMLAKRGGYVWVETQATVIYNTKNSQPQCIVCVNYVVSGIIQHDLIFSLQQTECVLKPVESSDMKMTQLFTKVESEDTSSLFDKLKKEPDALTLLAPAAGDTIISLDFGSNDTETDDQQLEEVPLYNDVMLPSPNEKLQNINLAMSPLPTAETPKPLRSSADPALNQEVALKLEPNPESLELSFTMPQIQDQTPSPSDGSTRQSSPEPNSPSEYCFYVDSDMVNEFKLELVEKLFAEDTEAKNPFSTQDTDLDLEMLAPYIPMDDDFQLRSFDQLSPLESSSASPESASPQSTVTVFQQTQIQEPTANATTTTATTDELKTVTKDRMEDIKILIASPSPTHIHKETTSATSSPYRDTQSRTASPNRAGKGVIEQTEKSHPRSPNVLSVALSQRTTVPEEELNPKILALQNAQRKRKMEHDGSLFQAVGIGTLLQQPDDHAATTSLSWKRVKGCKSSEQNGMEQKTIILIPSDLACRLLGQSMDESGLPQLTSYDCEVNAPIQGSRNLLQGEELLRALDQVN
In short: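 HepG2 cells transiently transfected with multiplexed cis-promoter reporter units; reporter mRNA read 24 h after dosing by RT-PCR, 6-FAM primer-extension labelling, HpaI digestion and capillary electrophoresis. Bidirectional fit versus DMSO baseline.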

[3] = target: Paired box protein Pax-6 (Homo sapiens) (UniProt P26367); experiment: ATG_Pax6_CIS: Attagene CIS-FACTORIAL HepG2 Assay for human Paired Box 6 (PAX6) (AID 2282956); conditions: HepG2 CIS-FACTORIAL PAX6 reporter transcription, RNA readout; actives raise or lower the signal
Chain of Paired box protein Pax-6 (Homo sapiens) (P26367 whole entry, looked up): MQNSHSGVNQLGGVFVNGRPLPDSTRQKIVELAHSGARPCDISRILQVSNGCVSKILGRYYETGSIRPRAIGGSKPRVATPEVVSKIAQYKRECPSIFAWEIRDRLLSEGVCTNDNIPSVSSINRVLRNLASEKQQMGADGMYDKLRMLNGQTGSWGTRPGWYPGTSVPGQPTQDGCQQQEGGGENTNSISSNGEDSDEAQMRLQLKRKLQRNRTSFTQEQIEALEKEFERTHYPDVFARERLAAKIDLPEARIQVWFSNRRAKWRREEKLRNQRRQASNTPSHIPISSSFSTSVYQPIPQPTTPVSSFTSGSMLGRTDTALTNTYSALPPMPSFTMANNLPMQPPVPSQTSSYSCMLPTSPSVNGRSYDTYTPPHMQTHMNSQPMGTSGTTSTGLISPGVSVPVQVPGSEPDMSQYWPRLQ
In short: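 HepG2 cells transiently transfected with cis-promoter-driven multiplexed reporter units sensing endogenous transcription factor activity; 24 h chemical exposure. Reporter mRNA quantified by RT-PCR, 6-FAM labelling, HpaI digestion and capillary electrophoresis; bidirectional fit versus DMSO baseline.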

[4] = ATG_TA_CIS: Attagene CIS-FACTORIAL HepG2 Assay for human TA Basal Promoter (AID 2282964); conditions: HepG2 Attagene CIS-factorial TA basal promoter reporter; actives raise or lower the signal
In short: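 Background internal-marker endpoint from a 52-component HepG2 cis-reporter panel. Cells treated 24 h; reporter transcripts quantified via RT-PCR and CE fluorescence against DMSO baseline.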

[5] = ATG_M_06_TRANS: Attagene TRANS-FACTORIAL HepG2 Assay for M06 Transcription Factor (Internal Marker) (AID 2282983; active = hit-call score of the fitted dose curve at least 0.9, where 1 is the maximum;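 also: reporter transcript level by RT-PCR then capillary electrophoresis fluorescence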); conditions: HepG2 Attagene TRANS M06 internal marker reporter
In short: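 Measured by capillary electrophoresis of fluorescently labelled RT-PCR products, this endpoint reflects reporter mRNA in HepG2 cells harbouring exogenous NR-GAL4 reporter constructs after 24 h exposure, with DMSO as baseline.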

[6] = ATG_NRF2_ARE_CIS: Attagene CIS-FACTORIAL HepG2 Assay for human Nuclear Factor Erythroid 2 Related Factor 2 (NFR2) response to Antioxidant Response Elements (ARE) (AID 2282992); conditions: HepG2 Attagene ARE/NRF2 reporter, transcription factor activity; actives raise or lower the signal;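 as to AC50: reporter mRNA level measured by RT-PCR and capillary electrophoresis fluorescence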
In short: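 HepG2 cells transiently transfected with multiplexed cis-element reporter constructs, 24 h after chemical dosing; reporter mRNA quantified by RT-PCR, fluorescent primer extension, HpaI digestion and capillary electrophoresis. Bidirectional fit relative to DMSO.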

[7] = target: Cellular tumor antigen p53 (Homo sapiens) (UniProt P04637); experiment: ATG_p53_CIS: Attagene CIS-FACTORIAL HepG2 Assay for human p53 Transcription Factor (AID 2282994); conditions: HepG2 p53 cis-element reporter, Attagene mRNA; actives raise or lower the signal
Chain of Cellular tumor antigen p53 (Homo sapiens) (P04637 whole entry, looked up): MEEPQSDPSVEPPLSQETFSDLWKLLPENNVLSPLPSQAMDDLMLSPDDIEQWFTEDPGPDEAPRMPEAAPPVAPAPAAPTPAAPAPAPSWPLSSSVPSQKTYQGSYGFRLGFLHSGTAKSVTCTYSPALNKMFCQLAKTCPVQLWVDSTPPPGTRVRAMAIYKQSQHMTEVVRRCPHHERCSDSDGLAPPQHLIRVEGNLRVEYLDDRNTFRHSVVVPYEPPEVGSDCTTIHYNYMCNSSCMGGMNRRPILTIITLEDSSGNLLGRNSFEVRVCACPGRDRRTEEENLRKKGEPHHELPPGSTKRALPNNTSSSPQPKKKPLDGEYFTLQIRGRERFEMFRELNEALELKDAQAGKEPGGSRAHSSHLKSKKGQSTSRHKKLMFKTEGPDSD
In short: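 HepG2 cells transiently transfected with cis-regulated multiple reporter transcription units, dosed 24 h. Reporter mRNA measured by RT-PCR, 6-FAM primer extension, HpaI digestion and capillary electrophoresis; bidirectional fit relative to DMSO.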

[8] = BSK_3C_TissueFactor: BioMAP Diversity Plus: 3C Assay for Tissue Factor Biomarker Activity (AID 2282997); conditions: BioMAP 3C HUVEC, tissue factor biomarker readout; actives raise or lower the signal
In short: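 Values derive from bidirectional curve fitting against DMSO of Tissue Factor ELISA signals, taken 24 h after dosing primary human umbilical vein endothelial cells.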

[9] = target: human Peroxisome Proliferator-activated Receptor alpha (PPARa), PPARA (gene 5465) (UniProt Q07869); experiment: ATG_PPARa_TRANS: Attagene TRANS-FACTORIAL HepG2 Assay for human Peroxisome Proliferator-activated Receptor alpha (PPARa) (AID 2283001; active = hit-call score of the fitted dose curve at least 0.9, where 1 is the maximum;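 as to AC50: potency for gain of reporter signal over DMSO so agonist or activator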)
Chain of human Peroxisome Proliferator-activated Receptor alpha (PPARa), PPARA (gene 5465) (Q07869 whole entry, looked up, the tested form may be a part): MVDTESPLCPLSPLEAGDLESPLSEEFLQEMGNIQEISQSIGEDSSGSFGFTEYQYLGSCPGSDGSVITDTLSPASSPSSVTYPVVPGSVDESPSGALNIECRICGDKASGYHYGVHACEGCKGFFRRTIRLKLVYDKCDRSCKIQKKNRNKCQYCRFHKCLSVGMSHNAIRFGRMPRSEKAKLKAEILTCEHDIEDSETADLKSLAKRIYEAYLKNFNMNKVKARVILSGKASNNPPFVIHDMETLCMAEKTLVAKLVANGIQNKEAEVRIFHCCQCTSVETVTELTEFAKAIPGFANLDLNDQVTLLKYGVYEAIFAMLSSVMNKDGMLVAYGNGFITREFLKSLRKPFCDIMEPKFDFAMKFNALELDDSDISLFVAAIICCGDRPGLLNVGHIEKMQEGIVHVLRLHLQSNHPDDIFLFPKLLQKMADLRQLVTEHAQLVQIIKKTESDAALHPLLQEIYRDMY
In short: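 Reporter transcripts from GAL4-UAS units in transfected HepG2 were quantified 24 h after dosing. Detection used reverse transcription, PCR, fluorescent primer extension and capillary electrophoresis, with DMSO as baseline.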

[10] = read-out: Intercellular Adhesion Molecule 1 (ICAM1), ICAM1 (gene 3383); experiment: BSK_3C_ICAM1: BioMAP Diversity Plus: 3C Assay for Intercellular Adhesion Molecule 1 (ICAM1) Biomarker Activity (AID 2283003); conditions: primary human endothelial cells (HUVEC); actives raise or lower the signal
In short: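 Primary human umbilical vein endothelial cells in the BioMAP 3C system were exposed to chemicals for 24 h, then ICAM-1 was quantified by ELISA. Activity was fitted bidirectionally against the DMSO negative control baseline.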

[11] = read-out: E-selectin (Homo sapiens) (UniProt P16581); experiment: BSK_3C_Eselectin: BioMAP Diversity Plus: 3C Assay for Eselectin Biomarker Activity (AID 2283015); conditions: primary human endothelial cells (HUVEC); actives raise or lower the signal
In short: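 Human vascular endothelium from umbilical vein is exposed to test chemicals for 24 h. E-selectin levels are read by ELISA and compared with DMSO controls.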

[12] = read-out: Thrombomodulin, THBD (gene 7056); experiment: BSK_3C_Thrombomodulin: BioMAP Diversity Plus: 3C Assay for Thrombomodulin Biomarker Activity (AID 2283029); conditions: primary human endothelial cells (HUVEC); actives raise or lower the signal
In short: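 Primary human umbilical vein endothelial cells (3C system) were exposed to chemical for 24 h, then thrombomodulin levels were measured by ELISA. Activity was fitted bidirectionally against the DMSO negative control as baseline.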

[13] = read-out: Vascular endothelial growth factor receptor 2 (Homo sapiens) (UniProt P35968); experiment: BSK_4H_VEGFRII: BioMAP Diversity Plus: 4H Assay for Vascular endothelial growth factor receptor 2 (VEGFR2) Biomarker Activity (AID 2283031); conditions: primary human endothelial cells (HUVEC); actives raise or lower the signal;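 as to AC50: cell-surface VEGFR2 protein level quantified by ELISA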
In short: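 VEGFRII levels on human vascular endothelial primary cells were determined by ELISA at 24 hours post-dosing, with gain- or loss-of-signal fitted against DMSO controls.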

[14] = read-out: Thrombomodulin, THBD (gene 7056); experiment: BSK_CASM3C_Thrombomodulin: BioMAP Diversity Plus: CASM3C Assay for Thrombomodulin Biomarker Activity (AID 2283051); conditions: primary human coronary artery smooth muscle cells; actives raise or lower the signal;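 also: thrombomodulin protein level measured by ELISA 24 h after dosing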
[15] = read-out: Vascular cell adhesion molecule 1 (VCAM1), VCAM1 (gene 7412); experiment: BSK_CASM3C_VCAM1: BioMAP Diversity Plus: CASM3C Assay for Vascular cell adhesion molecule 1 (VCAM1) Biomarker Activity (AID 2283055); conditions: primary human coronary artery smooth muscle cells; actives raise or lower the signal;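 also: VCAM-1 protein level quantified by ELISA on the cells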
CD40, CD40 (gene 958) = experiment: BSK_SAg_CD40: BioMAP Diversity Plus: SAg Assay for CD40 Biomarker Activity (AID 2283088); conditions: primary human HUVEC with PBMC; actives raise or lower the signal
In short: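 Fluorescence ELISA read-out of CD40 from umbilical vein endothelium plus peripheral blood mononuclear cells, sampled 24 h after dosing. Values come from bidirectional curve fitting with DMSO as baseline.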

[16] = ATG_XTT_Cytotoxicity: Cytotoxicity Assessment in the Attagene TRANS-FACTORIAL HepG2 Assay (AID 2283584; active = hit-call score of the fitted dose curve at least 0.9, where 1 is the maximum)
In short: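 Transfect HepG2 with GAL4-UAS reporter units, dose compound, incubate 24 h, then measure viable cell number by XTT. Fit concentration response against DMSO baseline.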

[17] = CCTE_Harrill_HTTr_Viability_MCF7: CCTE's 6-hour Cell Viability Assessment for the High-Throughput Transcriptomics (HTTr) Platform, in MCF-7 cells cultured in DMEM + 10% fetal bovine serum, Harrill Lab (AID 2284010)
In short: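 Membrane integrity was scored by high-content imaging of propidium iodide dye exclusion after a 6 h exposure across an eight-point dilution series. Data were fitted bidirectionally relative to DMSO as negative control and baseline.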

[18] = CCTE_Harrill_HTTr_Apoptosis_MCF7: CCTE's 6-hour Apoptosis Assessment for the High-Throughput Transcriptomics (HTTr) Platform, in MCF-7 cells cultured in DMEM + 10% fetal bovine serum, Harrill Lab (AID 2284011)
In short: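 Cells are dosed with test chemicals at eight concentrations and imaged 6 hours later for caspase-3/7 activity using a green fluorogenic detection reagent. Activity is fitted in both directions against DMSO controls.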

[19] = target: bovine Estrogen Receptor (ER), ESR1 (gene 407238) (UniProt P49884); experiment: NVS_NR_bER: NovaScreen (NVS) Nuclear Receptor Binding Assay for bovine Estrogen Receptor (ER) (AID 2283345; active = hit-call score of the fitted dose curve at least 0.9, where 1 is the maximum;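 also: actives lower the bound radioligand count which means they displace the ER ligand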)
Chain of bovine Estrogen Receptor (ER), ESR1 (gene 407238) (P49884 whole entry, looked up): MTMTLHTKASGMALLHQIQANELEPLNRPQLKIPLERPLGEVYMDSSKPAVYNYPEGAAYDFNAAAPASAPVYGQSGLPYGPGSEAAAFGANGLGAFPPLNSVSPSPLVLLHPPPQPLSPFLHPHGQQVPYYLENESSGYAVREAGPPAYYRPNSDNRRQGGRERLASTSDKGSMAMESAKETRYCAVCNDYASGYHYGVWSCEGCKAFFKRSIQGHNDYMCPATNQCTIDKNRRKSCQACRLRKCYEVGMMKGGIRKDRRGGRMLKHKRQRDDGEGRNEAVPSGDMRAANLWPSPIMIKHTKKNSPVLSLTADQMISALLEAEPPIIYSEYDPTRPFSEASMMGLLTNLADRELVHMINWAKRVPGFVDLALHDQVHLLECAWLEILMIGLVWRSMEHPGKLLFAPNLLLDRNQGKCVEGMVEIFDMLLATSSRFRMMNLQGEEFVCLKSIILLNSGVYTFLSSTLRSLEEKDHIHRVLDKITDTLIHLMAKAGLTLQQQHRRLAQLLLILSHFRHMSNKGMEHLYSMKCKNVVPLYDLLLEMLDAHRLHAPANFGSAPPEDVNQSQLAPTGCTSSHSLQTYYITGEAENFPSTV
In short: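 Cell-free radioligand binding with bovine uterine membrane extracts, read 18 hours after dosing by scintillation counting. Loss of signal versus DMSO baseline indicates displacement. Primary screen run in duplicate at 25 uM, actives followed in concentration series.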

Measured: AC50

Chain of E-selectin (Homo sapiens) (P16581 whole entry, looked up): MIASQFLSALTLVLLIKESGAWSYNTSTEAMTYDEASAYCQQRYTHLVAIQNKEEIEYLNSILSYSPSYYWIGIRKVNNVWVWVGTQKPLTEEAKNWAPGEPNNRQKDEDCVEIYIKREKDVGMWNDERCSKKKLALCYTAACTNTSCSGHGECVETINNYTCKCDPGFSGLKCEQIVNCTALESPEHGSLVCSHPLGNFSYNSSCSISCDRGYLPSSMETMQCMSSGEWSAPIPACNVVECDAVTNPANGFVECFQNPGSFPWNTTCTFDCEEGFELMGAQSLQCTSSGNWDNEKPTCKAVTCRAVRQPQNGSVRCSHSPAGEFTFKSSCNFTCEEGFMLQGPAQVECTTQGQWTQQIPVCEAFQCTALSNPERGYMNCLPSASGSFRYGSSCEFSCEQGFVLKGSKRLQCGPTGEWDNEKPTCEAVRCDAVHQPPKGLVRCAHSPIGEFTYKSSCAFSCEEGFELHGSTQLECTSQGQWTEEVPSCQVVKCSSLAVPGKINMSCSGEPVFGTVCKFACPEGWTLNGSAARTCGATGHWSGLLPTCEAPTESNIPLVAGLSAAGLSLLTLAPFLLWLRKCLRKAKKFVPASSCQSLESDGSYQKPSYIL

Sc1nc2ccccc2s1
active: [6] 100 µM | [8] 1.09 µM | [15] 0.016 µM
inactive: [1] | [2] | [3] | [4] | [5] | [7] | [9] | [10] | [11] | [12] | [13] | [14] | CD40, CD40 (gene 958) | [16]

CNC(=C[N+](=O)[O-])NCCSCc1csc(CN(C)C)n1
inactive: [1] | [4] | [6] | [7] | [16] | [17] | [18]

Oc1cccc2ccccc12
active: [6] 4.38 µM | [8] 12.1 µM | [14] 5.22 µM
inactive: [1] | [2] | [3] | [4] | [5] | [7] | [9] | [10] | [11] | [12] | [13] | [15] | CD40, CD40 (gene 958) | [16] | [17] | [18]

O=[N+]([O-])c1cc(S(=O)(=O)Nc2ccccc2)ccc1Nc1ccccc1
active: [8] 34.8 µM | [11] 13.3 µM | [12] 20 µM | [13] 32.6 µM | [14] 5.66 µM and 8.09 µM | [15] 20 µM | CD40, CD40 (gene 958) 26 µM and 25 µM
inactive: [8] | [10] | [11] | [12] | [13] | [15]

CC(=O)O[C@]1(C(C)=O)CC[C@H]2[C@@H]3C=C(C)C4=CC(=O)CC[C@]4(C)[C@H]3CC[C@@]21C
inactive: [19] | [17] | [18]

CC/C=C\CCO
inactive: [1] | [2] | [4] | [5] | [6] | [7] | [9] | [16] | [17] | [18]

Cc1c(C(N)=O)cc([N+](=O)[O-])cc1[N+](=O)[O-]
inactive: [8] | [10] | [11] | [12] | [13] | [14] | [15] | CD40, CD40 (gene 958)
active: CD40, CD40 (gene 958) 32.4 µM

OC(C(F)(F)F)(C(F)(F)F)C(O)(C(F)(F)F)C(F)(F)F
active: [8] 23.7 µM and 22.6 µM | [10] 40.6 µM | [11] 21.5 µM and 30 µM | [12] 48 µM | [13] 30 µM and 20.5 µM | [14] 30 µM | [15] 30 µM | CD40, CD40 (gene 958) 35.2 µM and 28.6 µM
inactive: [10] | [12] | [14]

OCCOCCOCCOCCOCCO
inactive: [2] | [3] | [4] | [5] | [6] | [7] | [9] | [16]

COc1ccccc1Oc1c(NS(=O)(=O)c2ccc(C(C)(C)C)cc2)nc(-c2ncccn2)nc1OCCO
active: [14] 7.25 µM | [15] 10 µM | CD40, CD40 (gene 958) 20 µM
inactive: [8] | [10] | [11] | [12] | [13] | [14] | [15] | CD40, CD40 (gene 958) | [17] | [18]

CC(=O)Nc1c(I)c(NC(C)=O)c(I)c(C(=O)O)c1I
inactive: [1] | [4] | [5] | [6] | [16]

CC1(O)CSC(C)(O)CS1 (stereo not given)
inactive: [19]

CCc1cc(C(N)=S)ccn1
inactive: [1] | [3] | [5] | [6] | [7] | [9] | [16] | [17] | [18]

CC1=CCCC(C)(C)C12CCC(C)O2 (stereo not given)
inactive: [2] | [4] | [5] | [7] | [16]
active: [6] 17.5 µM

C1CN(CCOCCN2CCOCC2)CCO1
inactive: [8] | [10] | [11] | [12] | [13] | [14] | [15] | CD40, CD40 (gene 958)

CCCCCCCCCCCCSC#N
inactive: [19]

Oc1ccc(Cl)cc1C1CCCC1
active: [3] 62.4 µM | [6] 12.9 µM | [7] 56.7 µM | [9] 39.1 µM
inactive: [2] | [4] | [5] | [16] | [17] | [18]
